# Results: article PMC4336329 (PLoS ONE, 2015)
# The whole screen tested about 310,000 compounds, of which about 2,200 (0.71%) showed an effect of 50% or more. The effect is printed as a negative number. This excerpt belongs to a sample that is enriched for strong results.
# Molecular target: human ether-à-go-go-related gene (hERG) potassium channel (human, UniProt Q12809)
# Assay: primary screen, population patch clamp on CHO cells stably expressing hERG; higher = less effect of the substance
# Sequence of human ether-à-go-go-related gene (hERG) potassium channel (Q12809 whole entry, looked up): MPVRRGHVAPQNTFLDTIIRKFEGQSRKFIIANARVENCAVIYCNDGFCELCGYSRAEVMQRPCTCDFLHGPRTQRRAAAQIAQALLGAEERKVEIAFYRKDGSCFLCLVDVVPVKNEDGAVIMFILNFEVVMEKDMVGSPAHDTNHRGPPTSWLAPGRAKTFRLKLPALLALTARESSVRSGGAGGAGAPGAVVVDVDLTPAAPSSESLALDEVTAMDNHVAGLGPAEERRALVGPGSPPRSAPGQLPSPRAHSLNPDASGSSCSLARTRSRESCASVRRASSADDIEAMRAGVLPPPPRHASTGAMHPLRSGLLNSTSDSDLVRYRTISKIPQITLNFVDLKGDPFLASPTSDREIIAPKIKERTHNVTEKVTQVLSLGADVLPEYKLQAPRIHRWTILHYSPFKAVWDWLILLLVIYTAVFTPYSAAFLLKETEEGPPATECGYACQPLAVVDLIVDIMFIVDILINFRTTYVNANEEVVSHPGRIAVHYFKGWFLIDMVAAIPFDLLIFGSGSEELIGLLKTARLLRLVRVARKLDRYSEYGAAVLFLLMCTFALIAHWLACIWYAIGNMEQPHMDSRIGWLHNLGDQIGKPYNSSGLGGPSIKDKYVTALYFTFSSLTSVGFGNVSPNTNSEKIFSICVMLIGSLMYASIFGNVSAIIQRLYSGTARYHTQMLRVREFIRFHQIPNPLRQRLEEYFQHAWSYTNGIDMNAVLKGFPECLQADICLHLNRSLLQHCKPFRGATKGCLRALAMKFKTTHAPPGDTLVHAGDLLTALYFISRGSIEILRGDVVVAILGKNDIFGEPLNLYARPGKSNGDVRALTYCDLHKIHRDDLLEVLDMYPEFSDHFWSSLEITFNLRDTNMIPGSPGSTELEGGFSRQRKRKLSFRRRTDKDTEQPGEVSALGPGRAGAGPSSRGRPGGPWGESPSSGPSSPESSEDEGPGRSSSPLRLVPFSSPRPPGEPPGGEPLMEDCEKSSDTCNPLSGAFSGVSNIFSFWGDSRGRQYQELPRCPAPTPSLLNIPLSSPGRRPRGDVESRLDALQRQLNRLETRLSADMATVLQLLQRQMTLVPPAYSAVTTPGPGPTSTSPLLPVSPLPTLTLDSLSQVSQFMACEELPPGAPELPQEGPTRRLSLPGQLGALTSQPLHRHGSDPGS
row,Structure (SMILES),"hERG current change (%, negative = inhibition) at 1uM [%]"
1,CCC1CCCCN1CCCNC(=O)C1CCC(CNS(=O)(=O)c2c(C)cc(C)cc2C)CC1 (stereo not shown),-3.19
2,Fc1cccc(Cc2noc(CN3CCOCC3)n2)c1,10.8
3,COc1ccccc1N1CCN(S(=O)(=O)c2cc(Br)cnc2N)CC1,15.3
4,O=C(Nc1ccnn1C1CCN(Cc2ccccc2)CC1)C1CCCC1,-15.9
5,COc1ccc2oc(=N)c(-c3nnc4n3CCCCC4)cc2c1,1.02
6,CCS(=O)(=O)N1CCN(c2ccnc3cc(Cl)ccc23)CC1,-67.4
7,COc1ccc(C(=O)C2CCCN(Cc3ccc(F)cc3F)C2)cc1F (stereo not shown),3.8
8,O=[N+]([O-])c1ccc(OCCCCCN2CCOCC2)cc1,-24.9
9,C/C(=N\O)C(=O)NCCN(C)C,13.6
10,CCOC(=O)c1cnc2c(C)cccc2c1NCCc1ccc(OC)c(OC)c1,-4.73
11,COc1ccc(-c2cc3ccccc3n2CC(O)CN2CCCCC2)cc1.O=C(O)C(=O)O (stereo not shown),-74.6
12,Cc1ccccc1OCCN=Cc1c(O)n(C)c(=O)n(C)c1=O,10.2
13,COc1ccc(CN2CCN(Cc3c[nH]c4ccccc34)CC2)cc1.O=C(O)C(=O)O,-27.2
14,CC1CN(C(=O)C(Sc2ccccc2)c2ccccc2)CC(C)O1 (stereo not shown),5.46
15,Fc1ccc(CN2CCCCCCC2)c(F)c1,14.2
16,COc1ccc(CCNC2CC(=O)N(CCc3ccc(OC)c(OC)c3)C2=O)cc1 (stereo not shown),7.42
17,Nc1nc(SCC(=O)c2cccs2)n[nH]1,6.15
18,O=C(Nc1ccccc1N1CCOCC1)c1ccc([N+](=O)[O-])o1,-1
19,Cc1cnc(-c2nnc(N(C)C(=O)c3cccnc3)s2)cn1,10.2
20,CCOc1ccc(C(=O)NCC(C)NC(=O)c2ccc(OCC)cc2)cc1 (stereo not shown),22.5
21,CC(C)c1csc(CN2CCN(Cc3ccc(F)c(F)c3)C(CCO)C2)n1 (stereo not shown),2.23

row,Structure (SMILES),"hERG current change (%, negative = inhibition) at 1uM [%]"
1,COc1cc(CCC(=O)N2CCN(c3ccc([N+](=O)[O-])cc3)CC2)cc(OC)c1OC,-83.6
2,COc1ccc(S(=O)(=O)NCC(c2cccnc2)N2CCN(Cc3ccccc3)CC2)cc1C (stereo not shown),-65.5
3,C=CCc1cc(Cl)ccc1OCCCn1ccnc1.O=C(O)C(=O)O,7.27
4,COc1ccc(CCNC(=O)C2CCCN(Cc3nc(-c4ccccc4C)oc3C)C2)cc1OC (stereo not shown),-2.12
5,Cc1cc(Cl)ccc1OCCCC(=O)N1CCOCC1,-7.13
6,Cl.Clc1ccc(CN2C3=NCCN3c3ccccc32)cc1Cl,-72.3
7,COc1ccc(C(=O)NC(=S)N2CCCCC2)cc1[N+](=O)[O-],5.8
8,O=[N+]([O-])c1ccc(C(O)CN2CCN(c3ccccc3)CC2)cc1 (stereo not shown),-2.31
9,N=c1c(S(=O)(=O)c2ccccc2)cc2c(=O)n3ccccc3nc2n1C1CCCC1,8.93
10,COc1ccc(NC(=O)CN2C(=O)C(C)SC(C)C2=O)cc1 (stereo not shown),6.14
11,O=C(CSc1cccc2cccc(Cl)c12)NC1=NCCS1,2.37
12,Cc1cc(C)c(S(=O)(=O)NCC2CCC(C(=O)NCCCN3CCC(C)CC3)CC2)c(C)c1 (stereo not shown),-52.9
13,COC(=O)c1cc2ccsc2n1CC(=O)Nc1ccc(N(C)C)cc1,5.25
14,CSCCC(NC(=O)OCc1ccccc1)C(=O)NCc1cccnc1 (stereo not shown),9.52
15,COc1ccccc1N1CCN(CCCOc2ccc(F)cc2)CC1,-60.3
16,O=C(NCC1CCCN(Cc2cccc(OCCO)c2)C1)c1ccc(F)cc1 (stereo not shown),2.83
17,CN(CCNC(=O)c1ccc(CS(=O)(=O)c2ccc(Br)cc2)o1)CCc1ccccc1,-42
18,Cn1cc(Cl)c(-c2n[nH]c(=S)n2-c2ccccc2)n1,14
19,CCCc1cc(C(=O)Nc2cc(Br)ccc2O)no1,18.4
20,CC(=O)NC(CC(=O)OCc1ccc([N+](=O)[O-])cc1)c1ccccc1 (stereo not shown),-27
21,CCCCCn1c2c(c(=N)c3ccccc31)CCC2.I,-61.5

row,Structure (SMILES),"hERG current change (%, negative = inhibition) at 1uM [%]"
1,O=C(NCc1ccc2c(c1)OCO2)c1cc(-c2ccccc2Cl)on1,12.4
2,CC(=O)Oc1ccc(/C(C)=N/N2CCN(Cc3ccc(C)cc3)CC2)cc1,-69.8
3,c1ccc2c(c1)OCCOCCOCCO2,13.2
4,C/C(=N\NC(=O)CN1CCN(Cc2ccccc2)CC1)c1ccncc1,-3.1
5,COc1ccc(F)cc1S(=O)(=O)NCC(c1ccc2c(c1)OCO2)N1CCN(C)CC1 (stereo not shown),-12.6
6,Cc1cc(N2CCOCC2)n2cc(-c3ccccc3)nc2n1,-14.6
7,CCOC(=O)C1CCCN(c2c(N3CCN(C)CC3)c(=O)c2=O)C1 (stereo not shown),10.2
8,CCCCn1nnc(NC(=O)C(c2ccccc2)c2ccccc2)n1,11.2
9,O=C1CCC([N+](=O)[O-])C(c2cc(Br)ccc2F)N1 (stereo not shown),14.5
10,COc1ccccc1C(=O)Nc1ccccc1N1CCN(C(=O)c2ccc(Cl)cc2)CC1,-85.2
11,O=c1[nH]c2ccccc2nc1-c1c[nH]c2ccccc12,17.9
12,CCOC(=O)c1ccc(NCc2cccnc2)cc1,8.24
13,COc1cccc(N2CC(O)=C(c3nc4ccccc4c(=O)[nH]3)C2=N)c1,6.93
14,Cc1cccc(-n2c(O)c(/C=N/NC(=O)c3ccccc3Cl)c3ccccc3c2=O)n1,9.11
15,O=C1CCC(/C=C/c2ccccc2)=NN1Cc1ccc(Cl)c(Cl)c1,2.78
16,Cc1ccc2c(c1)N(C(=O)CCC(=O)NCc1cccnc1)CCO2,-4.63
17,COc1ccc(C(=O)CCN2CCN(c3ccccc3OC)CC2)cc1.Cl,-4.48
18,O=C(OCc1cc(=O)n2c(n1)sc1ccccc12)c1ccc(O)cc1,17.3
19,COc1ccc(C2CC(=O)n3c(nc4ccccc43)S2)cc1OC (stereo not shown),12.9
